The structures appear in SMILES notation. Among all 190,000 compounds or so, about 490 (0.26%) were called active. This is one part of a sample in which actives are shown more often than they occur. Unmarked numbers belong to inactive results. No stated cut-off is given here; in the data, active means fluorescence above about 89; inactive means the rest.

These results are taken from PubChem BioAssay AID1776 (NMMLSC, 2009).

This assay in a line: compound fluorescence on glutathione beads, profiling panel, artefact control, biophysical, 488/530 nm, flow cytometry (AID 1776).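 Further: glutathione beads carrying GST-tagged Bcl family fusion proteins plus one bare bead set; values are compound well signal with DMSO vehicle wells as background.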 To be noted: GSH beads flow cytometry, compound fluorescence 488/530 nm; at 10 µM; hits give high values. (A flow cytometer gives signals particle by particle.)
As for `Cc1ccc(C(C(=O)NCc2ccco2)N(CC2CCCO2)C(=O)Cn2nnc3ccccc32)cc1` (configuration not stated), the fluorescence (KMESF) is 37.

Take `Cn1nccc1CNC(=O)c1ccnn1C`: the fluorescence (KMESF) is 9. With `CCOc1ccccc1/C=N/NC(=O)CNC(=O)COc1ccccc1`, the fluorescence (KMESF) was 13. The same measure for `O=S(=O)(Nc1ccccc1N1CCOCC1)c1ccc(Cl)s1`: 266 (active); for `Cc1cccc(N2Cc3ccccc3C2=NC(=O)c2ccc(Cl)nc2)c1`: 8. To `CCOC(=O)CC(=O)CSc1nc(-c2ccccc2)cc(-c2ccc(Cl)cc2)c1C#N` belongs 8; to `O=c1[nH]c(-c2ccccc2)c(-c2ccccc2)[nH]1`, 20. `Cc1ccccc1Nc1nc(N)nc(CSc2ccccc2)n1`: the fluorescence (KMESF) is 11.

`CC(C)(C)NC(=O)CN(C(=O)c1csnn1)c1ccccc1-c1ccccc1`: the fluorescence (KMESF) is 14. In the case of `Cc1ccc(C2NC(C(=O)O)CS2)cc1` (configuration not stated), the fluorescence (KMESF) is 11. The same measure for `CC/C(Cc1ccccc1)=N/NC(=O)CCn1nnc2ccccc21`: 12; for `CCOc1ccc(S(=O)(=O)N/N=C(\C)c2ccc(Cl)c(Cl)c2Cl)cc1`: 18. Take `CN(c1ccccc1)c1ccc(/C=c2\s/c(=C(/C#N)C(=O)C(C)(C)C)n(Cc3ccco3)c2=O)cc1`: the fluorescence (KMESF) was 145 (active). The same measure for `COc1cccc(Cn2cnc3c([N+](=O)[O-])c(C)c(C)cc32)c1`: 19; for `COc1ccccc1OCCC(=O)OCC(=O)NCc1ccccc1`: 16; for `Cc1ccc(NS(=O)(=O)c2ccc(C)c(NC(=O)COc3ccc4ccccc4c3)c2)c(C)c1`: 15.

On to `NC(=O)Cc1ccc2sc(-c3ccccc3)nc2c1`, for which the fluorescence (KMESF) was 4. For `Cc1ccc(Cl)cc1NC(=O)COC(=O)CC(C)(C)C`, the fluorescence (KMESF) is 12. To `Cc1ccc(C(=O)O)cc1NC(=O)c1ccc(Cn2nc(C)c(Cl)c2C)o1` belongs 15; to `COc1cc(OC)cc(-c2nc3ccccc3c(=O)n2NC(=O)c2cccnc2Cl)c1`, 10; to `Cc1ccc(CN2CCC(N3CCC(C(=O)NCC4CCCO4)CC3)CC2)o1` (configuration not stated), 22. The same measure for `Cc1cccc(OCC(O)CN2CCN(CCN3C(=O)c4cccc5cccc(c45)C3=O)CC2)c1C` (configuration not stated): 13. In the case of `CCNc1nc(NC(C)C)nc(N2CC(=O)N(CC(=O)OCC)C2=N)n1`, the fluorescence (KMESF) was 29.

As for `COCCSc1nnc(NC(=O)c2cc(OC)c(OC)cc2[N+](=O)[O-])s1`, the fluorescence (KMESF) is 21. To `COc1ccccc1N(C)S(=O)(=O)c1ccc(Cl)c(C(=O)N2CCC(C(N)=O)CC2)c1` belongs 11; to `CCc1nnc(NC(=O)c2nc3nccc(C)n3n2)s1`, 259 (active); to `Cc1ccccc1-n1nnnc1SCCCC(=O)c1ccc(F)cc1`, 11. To `COc1cccc(/C=C(/CC(=O)Nc2ccc(N3CCOCC3)cc2)c2nc3ccccc3s2)c1` belongs 13.

`CC1CN(C(=O)CN2C(=O)NC(C)(c3ccccc3)C2=O)CC(C)O1` (configuration not stated): the fluorescence (KMESF) is 263 (active). To `COc1ccccc1OCCC(=O)OCC(=O)NC(=O)NC(C)(C)C` belongs 260 (active).

Consider `OC(COc1cccc2ccccc12)CN1CCN(c2ccccn2)CC1` (configuration not stated), for which the fluorescence (KMESF) is 265 (active). To `C=CCNC(=S)NNC(=O)COc1c(Cl)cc(Cl)cc1Cl` belongs 12; to `O=C(CSc1nc2ccccc2[nH]1)Nc1nc(-c2ccccc2)c(-c2ccccc2)o1`, 12; to `CCOC(=O)C1(Cc2cccc(OC)c2)CCN(Cc2csc(C(C)=O)c2)CC1`, 17. As to `Cc1cc(SCC(=O)NCCN2C(=O)CSC2=O)nc2ccccc12`, the fluorescence (KMESF) was 15.

As for `CCCCCC(=O)Nc1ccc(S(=O)(=O)Nc2ccc(Cl)nn2)cc1`, the fluorescence (KMESF) is 11. With `Cc1nc2ccccc2nc(=O)c1NNc1ccc([N+](=O)[O-])cc1`, the fluorescence (KMESF) was 20.

For `Cc1ccc(CC2S/C(=C(/C#N)C(=O)N3CCOCC3)N(c3ccccc3)C2=O)cc1` (configuration not stated), the fluorescence (KMESF) was 25. To `CCOc1ccc(Br)cc1S(=O)(=O)N1CCC(C(=O)O)CC1` belongs 10. The same measure for `O=C(COC(=O)c1ccc(Cl)nc1)NCc1cccs1`: 24. Turning to `CN1CCC(OC(=O)COc2ccc(Cl)cc2Cl)CC1`, the fluorescence (KMESF) was 13. Consider `CNc1nc2c(C)cccn2c(=O)c1C=Nc1ccc(OC)cc1`, for which the fluorescence (KMESF) is 19. The same measure for `COc1cc(-c2nnn(CC(=O)NCc3ccccc3)n2)cc(OC)c1OC`: 13; for `O=C(c1cnn(-c2ccc(Cl)cc2)c1)c1ccccc1O`: 11; for `COc1ccccc1-c1noc(CSc2nc(C)cc(=O)[nH]2)n1`: 20.

As to `Cc1ccc(Cl)cc1NC(=O)C1CCN(S(C)(=O)=O)CC1`, the fluorescence (KMESF) is 13.

In the case of `Cc1c(Cl)cccc1NC(=O)CC1SC(=NCC2CCCO2)NC1=O` (configuration not stated), the fluorescence (KMESF) was 20. On to `Cc1cc(NC(=O)CN2C(=O)NC(CCc3ccccc3)C2=O)no1` (configuration not stated), for which the fluorescence (KMESF) was 13.

Consider `Cc1ccc2c(Cl)c(C(=O)Nc3nn[nH]n3)sc2c1`, for which the fluorescence (KMESF) is 15. As for `COc1ccccc1-n1c(=S)[nH]c2c(sc(=S)n2-c2ccc(C)cc2C)c1=O`, the fluorescence (KMESF) is 25. The same measure for `O=C(/C=C/c1ccc(F)cc1)NC(=S)NNC(=O)c1cccnc1`: 7; for `CCC1C=C(c2ccccc2)C=CN=C1N(CC)CC` (configuration not stated): 5. To `Cc1cc(=O)[nH]c(SCc2cccc(F)c2)n1` belongs 31; to `CCN(CC)C(=O)CN(c1cccc([N+](=O)[O-])c1)S(=O)(=O)c1ccccc1`, 52. `O=C(CN1CCN(c2ccc(Cl)cc2)CC1)NCc1cccs1`: the fluorescence (KMESF) is 18. Take `Cc1ccc2nc3n(c(=O)c2c1)CCC3`: the fluorescence (KMESF) is 45.

In the case of `COc1cc([C@H](Cc2ccccc2)NC(C)=O)oc(=O)c1`, the fluorescence (KMESF) is 18. As to `CCOC(=O)c1sc(NC(=O)CSc2nc3c(c(=O)n2-c2ccccc2)SCC3)c(C(=O)OCC)c1C`, the fluorescence (KMESF) was 16. With `COC(=O)Cc1c(O)ccn(Cc2cccc(C(F)(F)F)c2)c1=O`, the fluorescence (KMESF) was 11.

Take `CCC(=O)N1CCC(C(N)=O)(N2CCCCC2)CC1`: the fluorescence (KMESF) was 12. To `CCN(Cc1ccccc1)S(=O)(=O)c1cc(C(=O)O)ccc1OC` belongs 14; to `CC1CCCCC1NC(=O)CN1CCC(O)(c2ccc3c(c2)OCO3)CC1` (configuration not stated), 15. The same measure for `O=C(COc1ccc([N+](=O)[O-])cc1)Nc1ccc(N2CCCC2)cc1`: 9; for `Cc1cc(C)nc(Nc2cc([N+](=O)[O-])ccc2C)n1`: 10; for `CC(C)c1nc(CNC(=O)CC2C(=O)NCCN2Cc2ccoc2)cs1` (configuration not stated): 15. With `Cc1ccc(CN(Cc2cccnc2)C(=S)Nc2cc(Cl)ccc2C)cc1`, the fluorescence (KMESF) is 15. `O=C1N/C(=C/c2cccs2)C(=O)N1Cc1ccc(F)cc1`: the fluorescence (KMESF) was 18.

Turning to `COc1ccccc1N(C(=O)Cn1nnc2ccccc21)C(C(=O)NCc1ccco1)c1ccc(C)o1` (configuration not stated), the fluorescence (KMESF) is 248 (active). Regarding `S=C(Nc1cccc(Br)c1)N1CCn2cccc2C1c1cccnc1` (configuration not stated), the fluorescence (KMESF) is 15. With `CCC(C)c1ccc(NC(=S)NCc2ccccn2)cc1` (configuration not stated), the fluorescence (KMESF) is 13. To `CCCC(CCC(=O)OC)(C(=O)OCC)c1csc(N)n1` (configuration not stated) belongs 262 (active). To `CC1(c2ccccc2Cl)NC(=O)N(CC(=O)NC(=O)NCc2ccco2)C1=O` (configuration not stated) belongs 27; to `Cc1ccnc2nc(C(=O)Nc3nnc(-c4ccccc4)o3)nn12`, 14; to `Nc1nc(SCC(=O)NN(c2ccccc2)c2ccccc2)n[nH]1`, 7. To `COC(=O)C1NN=C(C(=O)c2ccc(Br)cc2)C1c1cccc(Br)c1` (configuration not stated) belongs 10; to `CN1CCN(C(=O)N2c3ccccc3CCc3ccccc32)CC1`, 13; to `CC1=C(C)CC(C(=O)NNC(=O)c2csc3c2CCC(C(C)(C)C)C3)C(C(=O)O)C1` (configuration not stated), 10.

`CCCCC(O)(CCCC)C(=O)NN(C(=O)CCl)c1ccccc1`: the fluorescence (KMESF) is 9. As to `CCNC(=O)c1ccc(OCC(=O)Nc2ccc(F)cc2)c(OC)c1`, the fluorescence (KMESF) is 14. As for `NS(=O)(=O)c1ccc(NC(=S)NC(=O)c2cccc(Br)c2)cc1`, the fluorescence (KMESF) is 19.

With `CCOC(=O)C(NC(C)=O)C(=O)Nc1ccc(OC)cc1` (configuration not stated), the fluorescence (KMESF) was 24.

`COCCCNc1nc2c(-c3cccc(C(F)(F)F)c3)nnn2c2ccccc12`: the fluorescence (KMESF) was 16. With `O=C(NCc1nnc(SCC(=O)N2CCCc3ccccc32)o1)c1ccccc1F`, the fluorescence (KMESF) is 13. Take `CCc1nnc(NC(=O)c2cccs2)s1`: the fluorescence (KMESF) is 15. On to `CNc1ccc(NC(C)=O)cc1[N+](=O)[O-]`, for which the fluorescence (KMESF) was 13. Regarding `C#CCCCc1nc2ccccc2c(=O)n1N`, the fluorescence (KMESF) is 11. To `CCCCCc1nnc(NC(=O)c2ccc(=O)n(C)n2)s1` belongs 16; to `OCCC#Cc1ccc(CN2CCN(Cc3ccsc3)C(CCO)C2)cc1` (configuration not stated), 10. To `O=C(CSc1ccc([N+](=O)[O-])cn1)Nc1ccc(N2CCOCC2)cc1` belongs 16. To `CCOC(=O)C1=C(C)NC(C)=C(C(=O)OCC)C1c1ccccn1` belongs 252 (active); to `CCN(c1ccccc1)S(=O)(=O)c1ccc(N)cc1`, 14.

For `O=C(COC(=O)C1CCCCC1)Nc1ccc([N+](=O)[O-])cc1`, the fluorescence (KMESF) is 25.
